The target in experiment [1] is Tyrosine-protein kinase SYK (Homo sapiens) (UniProt P43405). The following applies: at 1 µM.
The target in experiment [2] is T1, Tyrosine-protein kinase Tec (Homo sapiens) (UniProt P42680).
T1 sequence (whole entry): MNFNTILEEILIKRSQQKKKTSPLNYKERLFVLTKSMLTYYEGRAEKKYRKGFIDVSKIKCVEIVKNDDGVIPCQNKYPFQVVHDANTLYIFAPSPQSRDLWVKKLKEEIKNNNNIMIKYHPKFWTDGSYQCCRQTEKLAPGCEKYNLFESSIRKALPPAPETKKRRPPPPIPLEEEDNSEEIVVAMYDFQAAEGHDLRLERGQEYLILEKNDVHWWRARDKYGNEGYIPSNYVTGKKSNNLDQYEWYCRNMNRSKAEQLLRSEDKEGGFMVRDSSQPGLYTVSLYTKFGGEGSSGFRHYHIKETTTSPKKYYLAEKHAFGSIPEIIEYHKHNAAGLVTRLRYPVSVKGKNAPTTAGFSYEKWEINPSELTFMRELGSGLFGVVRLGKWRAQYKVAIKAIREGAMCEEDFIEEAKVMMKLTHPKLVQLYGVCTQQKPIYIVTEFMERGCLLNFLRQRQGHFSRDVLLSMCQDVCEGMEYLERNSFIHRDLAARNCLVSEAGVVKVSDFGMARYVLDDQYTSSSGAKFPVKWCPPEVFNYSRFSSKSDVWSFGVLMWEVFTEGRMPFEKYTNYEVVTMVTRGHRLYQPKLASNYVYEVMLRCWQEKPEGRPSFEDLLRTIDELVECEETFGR
The note with it: at 0.1 µM.

Experiment [3] concerns the target T1, Tyrosine-protein kinase Tec (Homo sapiens). The following applies: at 1 µM.
The target in experiment [4] is Angiopoietin-1 receptor (Homo sapiens) (UniProt Q02763). The note with it: at 0.1 µM.
Angiopoietin-1 receptor (Homo sapiens), sequence (Q02763 whole entry): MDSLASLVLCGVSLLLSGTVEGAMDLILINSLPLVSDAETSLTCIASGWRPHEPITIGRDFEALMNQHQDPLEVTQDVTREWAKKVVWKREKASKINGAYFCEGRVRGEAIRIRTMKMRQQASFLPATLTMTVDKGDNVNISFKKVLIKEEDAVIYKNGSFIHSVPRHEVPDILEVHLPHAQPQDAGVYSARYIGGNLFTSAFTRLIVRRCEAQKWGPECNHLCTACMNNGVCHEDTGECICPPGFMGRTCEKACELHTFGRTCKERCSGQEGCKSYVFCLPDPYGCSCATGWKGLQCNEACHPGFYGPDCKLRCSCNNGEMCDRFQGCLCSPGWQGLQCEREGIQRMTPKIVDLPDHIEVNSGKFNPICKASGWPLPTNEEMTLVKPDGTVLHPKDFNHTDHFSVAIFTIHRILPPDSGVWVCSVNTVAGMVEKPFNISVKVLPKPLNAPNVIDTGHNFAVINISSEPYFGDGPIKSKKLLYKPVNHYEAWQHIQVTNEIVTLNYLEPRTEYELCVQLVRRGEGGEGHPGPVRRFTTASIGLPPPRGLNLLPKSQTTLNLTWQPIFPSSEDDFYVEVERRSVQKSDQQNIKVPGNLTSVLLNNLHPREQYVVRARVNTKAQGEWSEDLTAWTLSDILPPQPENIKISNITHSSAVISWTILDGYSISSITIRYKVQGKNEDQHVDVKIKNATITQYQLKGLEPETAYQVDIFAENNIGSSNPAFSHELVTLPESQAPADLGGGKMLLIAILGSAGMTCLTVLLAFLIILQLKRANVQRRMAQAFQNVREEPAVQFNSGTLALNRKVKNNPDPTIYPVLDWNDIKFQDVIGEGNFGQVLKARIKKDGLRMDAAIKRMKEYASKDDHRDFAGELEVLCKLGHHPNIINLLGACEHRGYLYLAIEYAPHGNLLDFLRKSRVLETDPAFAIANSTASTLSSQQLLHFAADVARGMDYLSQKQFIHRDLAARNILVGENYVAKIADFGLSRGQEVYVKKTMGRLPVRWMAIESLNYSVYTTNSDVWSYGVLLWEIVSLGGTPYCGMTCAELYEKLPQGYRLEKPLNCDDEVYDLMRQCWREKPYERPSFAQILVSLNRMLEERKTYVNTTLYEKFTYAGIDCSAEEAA
Experiment [5] has the same target. The following applies: at 1 µM.
In experiment [6] the target is T2, Non-receptor tyrosine-protein kinase TNK1 (Homo sapiens) (UniProt Q13470).
T2 sequence (whole entry): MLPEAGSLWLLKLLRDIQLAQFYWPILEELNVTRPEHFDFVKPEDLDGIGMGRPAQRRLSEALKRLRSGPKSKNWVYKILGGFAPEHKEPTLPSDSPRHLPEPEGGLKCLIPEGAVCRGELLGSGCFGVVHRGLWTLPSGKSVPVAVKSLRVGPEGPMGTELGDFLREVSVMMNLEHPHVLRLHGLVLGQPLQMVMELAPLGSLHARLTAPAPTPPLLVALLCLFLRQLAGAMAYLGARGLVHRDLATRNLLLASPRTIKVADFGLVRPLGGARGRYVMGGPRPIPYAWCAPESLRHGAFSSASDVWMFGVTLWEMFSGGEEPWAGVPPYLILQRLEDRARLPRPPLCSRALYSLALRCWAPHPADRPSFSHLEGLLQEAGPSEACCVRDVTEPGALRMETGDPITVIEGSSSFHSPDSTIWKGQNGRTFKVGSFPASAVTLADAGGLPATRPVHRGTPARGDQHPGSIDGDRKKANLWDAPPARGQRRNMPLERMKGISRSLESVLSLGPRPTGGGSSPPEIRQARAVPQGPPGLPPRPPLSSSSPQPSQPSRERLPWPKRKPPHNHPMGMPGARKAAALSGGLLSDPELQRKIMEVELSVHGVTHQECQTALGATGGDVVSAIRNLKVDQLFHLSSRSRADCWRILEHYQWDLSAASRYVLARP
The note with it: at 0.1 µM.

The target of experiment [7] is T2, Non-receptor tyrosine-protein kinase TNK1 (Homo sapiens). The note with it: at 1 µM.
In experiment [8] the target is Activated CDC42 kinase 1 (Homo sapiens) (UniProt Q07912). The following applies: at 0.1 µM.
Activated CDC42 kinase 1 (Homo sapiens), sequence (Q07912 whole entry, looked up): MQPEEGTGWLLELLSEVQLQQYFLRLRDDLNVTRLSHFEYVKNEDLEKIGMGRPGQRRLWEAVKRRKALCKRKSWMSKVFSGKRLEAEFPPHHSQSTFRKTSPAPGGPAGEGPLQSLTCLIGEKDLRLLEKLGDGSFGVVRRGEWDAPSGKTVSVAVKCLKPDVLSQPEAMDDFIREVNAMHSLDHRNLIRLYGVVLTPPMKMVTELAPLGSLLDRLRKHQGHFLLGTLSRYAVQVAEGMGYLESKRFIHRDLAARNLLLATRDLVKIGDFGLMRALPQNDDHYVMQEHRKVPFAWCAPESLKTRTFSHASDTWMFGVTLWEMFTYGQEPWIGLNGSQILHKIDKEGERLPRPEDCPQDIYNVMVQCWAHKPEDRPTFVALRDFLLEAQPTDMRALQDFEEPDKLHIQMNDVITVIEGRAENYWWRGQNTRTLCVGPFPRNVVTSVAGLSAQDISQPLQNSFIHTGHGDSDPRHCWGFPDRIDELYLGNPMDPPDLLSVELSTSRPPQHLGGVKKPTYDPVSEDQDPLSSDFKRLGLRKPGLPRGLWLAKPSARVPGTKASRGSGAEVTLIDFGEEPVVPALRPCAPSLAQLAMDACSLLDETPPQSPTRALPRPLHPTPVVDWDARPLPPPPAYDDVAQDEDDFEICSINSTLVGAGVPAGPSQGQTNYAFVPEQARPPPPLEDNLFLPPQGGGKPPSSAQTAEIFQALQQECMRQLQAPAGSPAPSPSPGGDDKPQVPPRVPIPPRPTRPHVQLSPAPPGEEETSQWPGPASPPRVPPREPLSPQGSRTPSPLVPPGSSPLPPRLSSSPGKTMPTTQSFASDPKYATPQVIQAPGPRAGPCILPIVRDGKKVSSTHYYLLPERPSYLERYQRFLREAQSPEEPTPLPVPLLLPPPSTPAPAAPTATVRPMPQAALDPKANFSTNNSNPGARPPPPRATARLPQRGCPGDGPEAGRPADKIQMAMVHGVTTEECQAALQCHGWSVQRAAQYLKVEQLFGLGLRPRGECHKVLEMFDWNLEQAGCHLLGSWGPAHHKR
Experiment [9] has the same target. The following applies: at 1 µM.
Experiment [10] addresses High affinity nerve growth factor receptor (Homo sapiens) (UniProt P04629). The following applies: at 0.1 µM.
Experiment [11] shares this target. The note with it: at 1 µM.
The target in experiment [12] is BDNF/NT-3 growth factors receptor (Homo sapiens) (UniProt Q16620). The note with it: at 0.1 µM.
BDNF/NT-3 growth factors receptor (Homo sapiens), sequence (Q16620 32-822 limits assumed): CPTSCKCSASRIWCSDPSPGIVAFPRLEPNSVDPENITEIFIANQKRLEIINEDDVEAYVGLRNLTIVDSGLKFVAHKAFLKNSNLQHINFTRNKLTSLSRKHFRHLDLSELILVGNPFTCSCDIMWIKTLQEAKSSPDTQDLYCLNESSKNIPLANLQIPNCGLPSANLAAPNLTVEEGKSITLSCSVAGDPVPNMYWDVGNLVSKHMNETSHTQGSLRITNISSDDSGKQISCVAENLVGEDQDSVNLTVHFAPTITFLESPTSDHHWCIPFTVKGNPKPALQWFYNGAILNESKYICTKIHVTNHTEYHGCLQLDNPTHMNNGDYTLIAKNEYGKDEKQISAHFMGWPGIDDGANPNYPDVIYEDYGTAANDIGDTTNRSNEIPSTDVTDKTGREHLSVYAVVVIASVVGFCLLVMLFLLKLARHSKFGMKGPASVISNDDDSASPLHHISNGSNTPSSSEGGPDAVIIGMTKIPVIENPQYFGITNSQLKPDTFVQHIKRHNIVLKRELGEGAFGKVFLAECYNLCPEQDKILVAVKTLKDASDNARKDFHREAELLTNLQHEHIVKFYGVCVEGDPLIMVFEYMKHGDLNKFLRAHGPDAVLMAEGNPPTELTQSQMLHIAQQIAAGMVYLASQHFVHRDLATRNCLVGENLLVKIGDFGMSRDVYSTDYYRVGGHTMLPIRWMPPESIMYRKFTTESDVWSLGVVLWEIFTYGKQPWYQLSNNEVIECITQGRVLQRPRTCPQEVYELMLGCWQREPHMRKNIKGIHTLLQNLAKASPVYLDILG
Experiment [13] has the same target. The following applies: at 1 µM.
The target in experiment [14] is NT-3 growth factor receptor (Homo sapiens) (UniProt Q16288). The following applies: at 0.1 µM.
NT-3 growth factor receptor (Homo sapiens), sequence (Q16288 32-839 limits assumed): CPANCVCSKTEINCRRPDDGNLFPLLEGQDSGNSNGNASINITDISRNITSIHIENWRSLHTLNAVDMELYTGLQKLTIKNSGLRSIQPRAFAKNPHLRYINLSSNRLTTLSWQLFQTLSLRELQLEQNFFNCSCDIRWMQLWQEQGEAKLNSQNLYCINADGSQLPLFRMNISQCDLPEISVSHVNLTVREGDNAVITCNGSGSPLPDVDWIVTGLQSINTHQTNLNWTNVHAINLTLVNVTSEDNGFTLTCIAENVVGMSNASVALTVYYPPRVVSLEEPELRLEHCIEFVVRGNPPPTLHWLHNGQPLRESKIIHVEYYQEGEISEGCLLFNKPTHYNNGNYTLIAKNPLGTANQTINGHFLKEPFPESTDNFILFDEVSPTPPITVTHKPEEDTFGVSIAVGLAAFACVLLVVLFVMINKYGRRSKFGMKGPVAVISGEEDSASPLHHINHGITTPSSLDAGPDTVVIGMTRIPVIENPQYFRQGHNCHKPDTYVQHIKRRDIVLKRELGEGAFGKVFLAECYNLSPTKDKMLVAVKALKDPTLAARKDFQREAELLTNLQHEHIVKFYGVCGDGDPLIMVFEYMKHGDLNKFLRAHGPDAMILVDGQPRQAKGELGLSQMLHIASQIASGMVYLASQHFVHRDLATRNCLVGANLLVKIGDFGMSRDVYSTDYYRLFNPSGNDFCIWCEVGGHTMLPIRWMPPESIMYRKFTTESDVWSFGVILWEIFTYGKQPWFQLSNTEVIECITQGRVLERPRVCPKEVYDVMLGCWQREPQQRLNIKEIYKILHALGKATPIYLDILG
For experiment [15] the target is unchanged. The following applies: at 1 µM.
In experiment [16] the target is T3, Tyrosine-protein kinase TXK (Homo sapiens) (UniProt P42681).
T3 sequence (whole entry): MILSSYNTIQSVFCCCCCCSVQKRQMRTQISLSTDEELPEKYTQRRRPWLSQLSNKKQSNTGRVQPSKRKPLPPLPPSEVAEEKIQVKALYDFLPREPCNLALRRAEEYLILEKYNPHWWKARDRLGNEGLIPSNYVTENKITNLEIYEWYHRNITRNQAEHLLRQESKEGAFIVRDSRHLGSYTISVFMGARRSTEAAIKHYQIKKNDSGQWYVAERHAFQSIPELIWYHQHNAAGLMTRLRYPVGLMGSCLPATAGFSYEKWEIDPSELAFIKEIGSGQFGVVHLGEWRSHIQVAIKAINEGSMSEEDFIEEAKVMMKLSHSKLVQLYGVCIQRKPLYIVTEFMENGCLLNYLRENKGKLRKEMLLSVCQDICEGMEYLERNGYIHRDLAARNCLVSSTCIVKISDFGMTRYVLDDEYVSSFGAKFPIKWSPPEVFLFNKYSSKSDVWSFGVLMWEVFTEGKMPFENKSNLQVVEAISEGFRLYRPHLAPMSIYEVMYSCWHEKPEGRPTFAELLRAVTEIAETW
The following applies: at 0.1 µM.

Experiment [17] concerns the target T3, Tyrosine-protein kinase TXK (Homo sapiens). The note with it: at 1 µM.
The target of experiment [18] is Non-receptor tyrosine-protein kinase TYK2 (Homo sapiens) (UniProt P29597). The note with it: at 0.1 µM.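 Also: each value is a mean of the inhibition readings.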
Non-receptor tyrosine-protein kinase TYK2 (Homo sapiens), sequence (P29597 whole entry): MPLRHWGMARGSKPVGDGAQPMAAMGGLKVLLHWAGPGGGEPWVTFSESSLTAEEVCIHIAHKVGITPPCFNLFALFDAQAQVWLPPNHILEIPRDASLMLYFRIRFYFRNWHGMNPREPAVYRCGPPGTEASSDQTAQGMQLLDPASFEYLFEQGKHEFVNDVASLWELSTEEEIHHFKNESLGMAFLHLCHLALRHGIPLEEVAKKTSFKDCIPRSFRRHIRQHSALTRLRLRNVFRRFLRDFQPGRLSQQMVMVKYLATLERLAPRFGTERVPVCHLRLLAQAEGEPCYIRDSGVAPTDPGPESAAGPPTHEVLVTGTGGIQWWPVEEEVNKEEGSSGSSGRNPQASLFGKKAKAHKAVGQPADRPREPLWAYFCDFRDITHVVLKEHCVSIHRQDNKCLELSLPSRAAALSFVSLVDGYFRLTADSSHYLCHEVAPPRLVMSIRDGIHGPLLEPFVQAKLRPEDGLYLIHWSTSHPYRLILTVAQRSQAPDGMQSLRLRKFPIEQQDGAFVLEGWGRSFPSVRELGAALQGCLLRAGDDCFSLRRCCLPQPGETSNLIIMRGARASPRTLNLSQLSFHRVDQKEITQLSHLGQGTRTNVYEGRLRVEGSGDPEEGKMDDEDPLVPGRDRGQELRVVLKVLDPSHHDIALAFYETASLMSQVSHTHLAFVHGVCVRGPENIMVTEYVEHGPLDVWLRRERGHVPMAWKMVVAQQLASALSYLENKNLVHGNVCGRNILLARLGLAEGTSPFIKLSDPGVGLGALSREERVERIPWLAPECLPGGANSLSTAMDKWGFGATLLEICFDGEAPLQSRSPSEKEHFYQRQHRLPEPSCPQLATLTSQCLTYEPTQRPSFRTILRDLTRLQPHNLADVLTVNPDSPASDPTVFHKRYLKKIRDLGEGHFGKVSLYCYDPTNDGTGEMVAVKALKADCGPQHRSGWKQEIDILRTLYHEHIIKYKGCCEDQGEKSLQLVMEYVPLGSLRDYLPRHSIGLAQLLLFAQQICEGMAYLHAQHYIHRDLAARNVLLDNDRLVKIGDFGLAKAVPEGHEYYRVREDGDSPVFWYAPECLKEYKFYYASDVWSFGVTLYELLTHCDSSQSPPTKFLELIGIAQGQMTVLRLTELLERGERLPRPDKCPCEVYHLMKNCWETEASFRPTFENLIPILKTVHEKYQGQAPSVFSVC
Experiment [19] has as its target T4, Dual specificity protein kinase TTK (Homo sapiens) (UniProt P33981).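 Also: reported figures are mean TTK inhibition at 1 µM.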
T4 sequence (whole entry): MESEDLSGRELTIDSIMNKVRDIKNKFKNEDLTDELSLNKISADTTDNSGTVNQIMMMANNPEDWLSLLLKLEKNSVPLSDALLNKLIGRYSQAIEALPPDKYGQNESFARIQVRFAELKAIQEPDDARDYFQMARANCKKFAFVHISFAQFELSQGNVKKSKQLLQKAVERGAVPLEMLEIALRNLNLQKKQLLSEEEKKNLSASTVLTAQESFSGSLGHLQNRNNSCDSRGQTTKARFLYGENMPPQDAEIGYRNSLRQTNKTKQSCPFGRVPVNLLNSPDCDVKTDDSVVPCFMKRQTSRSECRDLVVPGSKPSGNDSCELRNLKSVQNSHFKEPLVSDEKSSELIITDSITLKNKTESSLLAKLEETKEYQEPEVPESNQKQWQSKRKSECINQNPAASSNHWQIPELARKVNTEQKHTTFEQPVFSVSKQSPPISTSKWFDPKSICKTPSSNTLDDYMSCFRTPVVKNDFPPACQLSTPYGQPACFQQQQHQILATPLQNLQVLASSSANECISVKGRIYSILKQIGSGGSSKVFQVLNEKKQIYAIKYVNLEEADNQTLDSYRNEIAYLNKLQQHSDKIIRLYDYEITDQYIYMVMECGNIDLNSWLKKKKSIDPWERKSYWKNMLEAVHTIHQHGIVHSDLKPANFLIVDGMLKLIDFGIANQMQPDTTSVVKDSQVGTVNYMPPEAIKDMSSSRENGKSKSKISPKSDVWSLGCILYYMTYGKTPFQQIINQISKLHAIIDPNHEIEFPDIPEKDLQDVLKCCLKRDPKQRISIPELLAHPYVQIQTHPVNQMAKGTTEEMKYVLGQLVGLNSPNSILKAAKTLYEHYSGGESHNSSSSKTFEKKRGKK
The following applies: at 1 µM.

In experiment [20] the target is T5, Aurora kinase A (Homo sapiens) (UniProt O14965).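 Also: each reported value is a mean percent inhibition of Aurora-A.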
T5 sequence (whole entry): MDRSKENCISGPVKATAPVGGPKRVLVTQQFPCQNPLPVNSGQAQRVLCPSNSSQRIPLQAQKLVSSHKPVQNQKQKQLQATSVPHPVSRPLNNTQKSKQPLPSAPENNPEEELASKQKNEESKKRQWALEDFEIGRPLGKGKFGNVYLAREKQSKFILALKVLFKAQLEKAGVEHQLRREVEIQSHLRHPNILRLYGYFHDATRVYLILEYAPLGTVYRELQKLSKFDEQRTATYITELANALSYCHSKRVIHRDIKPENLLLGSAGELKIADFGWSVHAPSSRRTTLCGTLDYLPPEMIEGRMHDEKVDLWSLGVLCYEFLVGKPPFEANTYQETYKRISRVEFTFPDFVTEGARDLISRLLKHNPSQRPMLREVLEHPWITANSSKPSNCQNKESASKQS
The following applies: at 0.1 µM.

A word on the inhibition: it is the change of the read-out against control, counted positive when it falls. `CC(C)=Cc1cccc2c1/C(=N/Nc1ccc(S(N)(=O)=O)cc1)C(=O)N2`: the inhibition in experiment [1] was -2.03%; in [2] it was 2.44%; in [3] it was 10.1%; in experiment [4], 0.37%; in [5], 3.74%; in experiment [6], 9.88%. Moreover, the inhibition in [7] turned out to be 65.6%; in [8], 0.01%; in experiment [9], 2.76%; in [10], 6.87%; in experiment [11] it was 51.5%; in [12], 22.4%. The inhibition in experiment [13] amounted to 75.3%; in [14] it was 23.6%; in [15], 77.2%; in experiment [16], 3.64%; in experiment [17] it was 12.9%; in experiment [18] it was 3.75%. The inhibition in experiment [19] worked out at 51.7%; in experiment [20], 25.6%.
Consider `Fc1cccc(COc2ccc(Nc3ncnc4cc(-c5ccc[nH]5)sc34)cc2Cl)c1`, for which the inhibition in [1] is 2.33%; in experiment [2], -0.22%; in [3] it was 3.69%; in [4], 2.27%; in experiment [5], 8.54%; in [6], 1.22%. Besides, the inhibition turned out to be 1.7% in [7]; 0.28% in [8]; 0.88% in experiment [9]; 2.39% in [10]; 2.72% in experiment [11]; 2.62% in experiment [12]. Besides, the inhibition in [13] was 0.88%; in [14], 2.48%; in experiment [15], 2.41%; in experiment [16], 2.95%; in experiment [17], 9.57%; in experiment [18], -1%. Besides, the inhibition was 10.7% in experiment [19] and -2.74% in experiment [20].
In the case of `CCn1c(-c2nonc2N)nc2cncc(C(=O)N3CCNCC3)c21`, the inhibition in experiment [1] came to 3.25%; in experiment [2], 7.87%; in [3] it was 7.17%; in experiment [4], 6.61%; in experiment [5] it was 5.14%; in experiment [6], 3.89%. The inhibition in [7] was determined as 5.69%; in experiment [8] it was 1.51%; in experiment [9], 1.52%; in experiment [10] it was 1.71%; in [11], 4.86%; in [12], 3.21%. In addition, the inhibition in [13] is 4.35%; in [14], 3.96%; in experiment [15] it was 4.33%; in experiment [16], 7.08%; in experiment [17], 5.49%; in [18], -1.93%. Moreover, the inhibition came out at 12.5% in experiment [19] and 5.21% in [20].

For the origin of these results see ChEMBL document CHEMBL1961873, “Compounds: GSK PKIS; Assays: Nanosyn kinase panel” (2012).
